# Compound activity deposited in PubChem BioAssay by several laboratories.
# Hits are enriched below; roughly 2.3% of the tested compounds scored in any of these assays.
# GLD-1 RNA inh: GLD-1-TGE RNA interaction inhibition (C. elegans); Q17339; purified GLD-1 + fluorescein TGE RNA, fluorescence polarization; inhibition, % at 5.96 µM; 320,000 compounds, 0.44% hits; AID 2280;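 active = percent inhibition above a per-plate cutoff, the plate mean of test compounds plus 3 SD, cut at about 30% in these data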
# Target sequence (Q17339 whole entry, looked up): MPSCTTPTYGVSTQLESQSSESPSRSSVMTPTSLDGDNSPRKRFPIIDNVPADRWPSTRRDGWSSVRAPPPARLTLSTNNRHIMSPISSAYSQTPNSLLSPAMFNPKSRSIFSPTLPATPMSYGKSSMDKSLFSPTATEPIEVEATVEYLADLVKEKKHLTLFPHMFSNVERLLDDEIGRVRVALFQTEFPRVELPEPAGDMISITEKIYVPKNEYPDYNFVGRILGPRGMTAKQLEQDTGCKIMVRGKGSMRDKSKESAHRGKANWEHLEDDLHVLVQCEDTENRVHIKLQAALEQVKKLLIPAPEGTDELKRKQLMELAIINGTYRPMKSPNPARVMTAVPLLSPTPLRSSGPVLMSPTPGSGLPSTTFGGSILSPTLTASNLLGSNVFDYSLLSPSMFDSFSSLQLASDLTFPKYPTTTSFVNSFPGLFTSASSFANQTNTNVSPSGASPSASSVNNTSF
# Bim-Mcl-1: human Bim-Mcl-1 interaction inhibition. Q07820. AID 1009. Bead-based flow cytometry, Bim peptide-Mcl-1 binding. inhibition, % at 10 µM. 190,000 compounds, 0.1% hits; in the data active = inhibition above about 40%
# Bcl-xL primary: inhibitors of human Bcl-xL | GST-Bcl-xL / FITC-Bim BH3 peptide fluorescence polarization | AID 2129 | 320,000 compounds, 0.7% hits | inhibition, % at 10.9 µM;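 active = inhibition above the mean of all tested compounds plus 3 SD, cutoff set per campaign, cut at about 30% in these data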;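 also: inhibitors lower millipolarization by displacing the labeled peptide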
# Mcl1-Noxa inh: disrupts binding of human Mcl-1 to Noxa peptide; 220,000 compounds, 1.5% hits; inhibition, % at 21.7 µM; TR-FRET Mcl-1/Noxa peptide binding, 2 h; Q07820;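 active = compounds that cut the protein-peptide binding signal by more than 50% relative to plate controls in a single-dose test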;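 also: His-tagged Mcl-1 with rhodamine Noxa BH3 peptide and terbium anti-His antibody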
# MCL1 BIM primary: inhibitors of human MCL1 binding to BIM-BH3 peptide. 320,000 compounds, 0.68% hits. GST-MCL1 / FITC-Bim-BH3 fluorescence polarization. Q07820. inhibition, % at 10.9 µM;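 active = inhibition above the mean inhibition of all tested compounds plus 3 SD, set per campaign, cut at about 40% in these data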;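 also: higher means more loss of mP so more displacement of Bim peptide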
# Mcl1-Bid inh: Mcl-1/Bid interaction inhibition; Q07820; TR-FRET Mcl-1/Bid-Dy647 peptide binding, 1536-well; inhibition, % at 21.7 µM; 220,000 compounds, 0.97% hits;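 active = compounds that cut the binding signal by more than half at the single screening dose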;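 also: His-tagged Mcl-1 with europium anti-His antibody binding Bid BH3 peptide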
# BCLXL inh confirm: counter-screen for MCL1 inhibitors: confirmation of human Bcl-xL inhibitors; shares compounds with MCL1 BIM primary; GST-Bcl-xL / FITC-Bim BH3 peptide FP binding; inhibition, % at 10.9 µM; 1,700 compounds, 54% hits; AID 2166;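 active = inhibition above a cutoff equal to the mean inhibition of all tested compounds plus 3 SD, cut at about 30% in these data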
# MCL1 inh confirm: confirmation of human MCL1 and BIM-BH3 interaction inhibitors. shares compounds with MCL1 BIM primary. GST-MCL1 / FITC-Bim-BH3 fluorescence polarization. inhibition, % at 10.9 µM. 1,700 compounds, 61% hits. AID 2168;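 active = inhibition above the average of all tested compounds plus 3 SD, cut at about 40% in these data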
# Hits are given with their value; 0 = inactive; - = not tested or not shown; + = active, no number.
SMILES,GLD-1 RNA inh,Bim-Mcl-1,Bcl-xL primary,Mcl1-Noxa inh,MCL1 BIM primary,Mcl1-Bid inh,BCLXL inh confirm,MCL1 inh confirm
CC1(C)Cc2c(C#N)c(N3CCN(C(=O)c4ccco4)CC3)nc(-c3ccco3)c2CS1,0,0,35,53,68,0,0,49
CC(=O)Nc1ccc(NC(=O)CCc2nc3sc4c(c3c(=O)[nH]2)CCCC4)cc1,0,-,0,-,0,-,-,-
COc1cccc(=O)c2c(C)n(-c3cc(C)cc(C)c3)c(C)c12,0,0,0,0,0,0,-,-
Cc1ccccc1OCCC(=O)NNC(=O)COc1cccc(F)c1,0,-,-,-,-,-,-,-
CCOC(=O)C1(CCOc2ccccc2)CCN(Cc2ccc(O)c(OCC)c2)CC1,0,-,0,-,0,-,-,-
CCCCNC(=O)Oc1c(Br)cc2sc(=O)oc2c1Br,0,-,0,51.8,77.1,0,36.1,58.5
O=C(CSc1nc(-c2ccc(F)cc2)cs1)Nc1ccccn1,0,0,0,0,64,0,0,0
COc1ccc(NS(=O)(=O)c2ccc(F)c(Cl)c2)cn1,99.5,-,102.9,-,123.6,-,48.9,57.0
NC(=O)c1cc2c3ccccc3ccn2c1-c1ccccc1,51,-,50,0,59,0,0,0
N=C1/C(=C/c2ccc(OC(=O)c3ccco3)cc2)C(=O)N=C2SC=CN12,0,0,0,0,0,0,-,-
Cc1c2ccccc2nc2c(F)c(N(C)C)c(F)c(F)c12,99.0,0,113.5,0,121.8,0,119.6,134.1
COC(=O)CSc1[nH]c2ccc(Br)cc2c1[N+](=O)[O-],0,0,0,0,0,0,-,-
CCOc1cc(-c2ccc(N)c(OCC)c2)ccc1N,126.8,0,148.2,0,174.0,0,134.1,183.1
O=C(NC(=S)Nc1cccc(S(=O)(=O)NC2=NCCC2)c1)c1cc(-c2ccco2)nc2ccccc12,0,-,44,65,54,0,39,42
CN1CC=C2C(C#N)=C(N)C(C#N)(C#N)[C@H](c3cccc(Cl)c3)C2C1 (stereo partly specified),78.8,0,104.4,0,115.5,0,31.1,0
Clc1ccc(C2Nc3cccc4cccc(c34)N2)cc1,0,-,44,-,67,-,0,0
CN1CC=C2C(C#N)=C(N)C(C#N)(C#N)[C@H](c3cccs3)[C@H]2C1,79.0,-,112.1,0,118.1,0,62.9,70.8
Cc1ccc(C(=O)n2nnc3ccccc32)cc1,0,-,0,-,0,-,-,-
COC/C=C/C1=CC2=CC(=O)C(C)(OC(=O)c3cnc4ccccc4n3)C(=O)C2=CO1 (stereo unspecified),58,-,74,-,96,-,0,56
Cc1cc2c(cc1C)NC(c1c(C)n(C)n(-c3ccccc3)c1=O)C1=C(CC(C)(C)CC1=O)N2 (stereo unspecified),85,0,120,0,135,0,0,0
Cc1ccc(S(=O)(=O)N(C)CC(=O)N2CCCCCC2)cc1,0,-,0,-,0,-,-,-
COc1ccc(-c2cn(Cc3ccc(C)cc3)nn2)cc1,0,-,0,-,0,-,-,-
COc1cnn(Cc2ccccc2)c(=O)c1SCc1ccccc1,0,0,0,0,0,0,-,-
O=C(CSc1nc2ccccc2c(=O)[nH]1)c1ccc(O)c(O)c1,0,0,0,0,48,0,38,66
CCCCC1=CC2=C(c3ccco3)C(=O)C(C)(OC(=O)c3ccc(OC)cc3)C(=O)C2=CN1CCCCO (stereo unspecified),42,-,79,0,89,0,0,0
SMILES,GLD-1 RNA inh,Bim-Mcl-1,Bcl-xL primary,Mcl1-Noxa inh,MCL1 BIM primary,Mcl1-Bid inh,BCLXL inh confirm,MCL1 inh confirm
CCCCN(C(=O)c1cc(-c2ccco2)nc2ccccc12)c1c(N)n(CCCC)c(=O)[nH]c1=O,0,-,0,-,45,-,0,0
CCOc1cc(N2CCOCC2)c(OCC)cc1NC(=O)COC(=O)CCn1c(C)csc1=O,0,-,0,-,0,-,-,-
Cc1ccc(-c2cc(C(=O)N3CC(C)CC(C)C3)c3ccccc3n2)o1 (stereo unspecified),0,-,0,-,0,-,-,-
CCOC(=O)c1cnc(-n2[nH]c(C)cc2=O)[nH]c1=O,0,0,0,0,74,0,0,81
O=S(=O)(c1ccc(N2CCOCC2)c(Cl)c1)N1CCOCC1,0,-,0,-,0,-,-,-
COc1ccc(N=Nc2nc3cc(Br)c(Br)cc3n2C)c(OC)c1,198,0,+,0,+,0,176,+
O=C(O)c1c2c(nc3ccccc13)/C(=C/c1ccc(O)cc1)CC2,0,0,35.7,55.1,53.8,0,33.9,53.9
Cc1cc(=O)[nH]c(-n2[nH]c3c(c2=O)CCCC3)n1,52.6,0,66.7,0,70.9,0,32.2,40.5
Nc1ccc(S(=O)(=O)Nc2nc3ccccc3o2)cc1,0,-,0,-,45,-,0,47
CCc1ccc(CNC(=O)CCc2cn(C)c3ccccc23)cc1,0,-,0,-,0,-,-,-
COc1ccc(-c2cc(=O)oc3cc(OCC(=O)NCC4CCC(C(=O)O)CC4)ccc23)cc1 (stereo unspecified),0,-,0,-,0,-,-,-
Nc1cc2c3c(cccc3c1)C(=O)N(CCN1CCCC1)C2=O,36,-,125,0,145,0,99,132
Cc1ccc(-c2n[nH]c(=S)n2/N=C/C=C/c2ccccc2[N+](=O)[O-])cc1,0,0,0,0,0,0,-,-
CC(OC(=O)c1cc(=O)[nH]c2ccccc12)C(=O)c1ccccc1 (stereo unspecified),0,0,0,0,143,0,0,0
O=C(NCCCN1CCN(c2ccccc2F)CC1)Nc1ccc(F)cc1,0,0,0,0,0,0,-,-
Cc1ccc(C)n1-c1sc2c(c1C(=O)O)CCCC2,0,0,0,0,70,0,0,49
COc1cc(OC)c(NS(=O)(=O)c2cc(Br)cnc2N)cc1Cl,0,-,0,-,0,-,-,-
COc1ccc(Br)cc1-c1noc(-c2ccncc2)n1,0,0,0,0,66.1,0,0,0
O=C1C=C(Nc2ccccc2O)c2ccccc2C1=O,99,0,83,0,100,0,0,0
O=S(=O)([N-]c1nc2ccccc2nc1-[n+]1ccc(-c2ccncc2)cc1)c1ccccc1,153,0,188,0,+,0,150,183
Cc1ccc(-c2nc3ccc(Cl)cc3c(=O)n2O)cc1,0,-,0,-,0,-,-,-
Brc1ccc(-c2cn3nc4c(nc3n2)CCCC4)cc1,42,0,75,0,79,0,45,44
Cc1ccc(Oc2nc3ccccc3n3cccc23)cc1,0,0,0,0,0,0,-,-
